This is an account of results in PubChem BioAssay (NCI).

Common to all, as to assay: NCI-60 one-dose screen, 48 h (100 = growth as untreated, 0 = no growth, -100 = all killed)
One assay concerns NCI-H226 lung. The conditions noted are these: 10 µM unless noted.
The subject of another assay is NCI-H522 lung. The conditions noted are these: 10 µM unless noted.
The next assay has as its system COLO 205 colon. The note with it: 10 µM.
The test system of another assay is MALME-3M melanoma. The note with it: 10 µM unless noted.
The test system of the next assay is HT29 colon. The conditions noted are these: 10 µM unless noted.
For the next assay, the system named is SNB-75 CNS. The conditions noted are these: 10 µM unless noted.
Another assay concerns SK-MEL-5 melanoma. The conditions noted are these: 10 µM unless noted.
The subject of a further assay is CAKI-1 renal. The conditions noted are these: 10 µM unless noted.
The test system of the next assay is CCRF-CEM leukemia. The conditions noted are these: 10 µM unless noted.
A further assay concerns RPMI-8226 leukemia. The note with it: 10 µM unless noted.
The test system of another assay is OVCAR-5 ovarian. The note with it: 10 µM unless noted.
The subject of a further assay is IGROV1 ovarian. The note with it: 10 µM.
The next assay has as its system OVCAR-3 ovarian. The note with it: 10 µM unless noted.
The subject of another assay is HS 578T breast. The conditions noted are these: 10 µM unless noted.
The next assay deals with MCF7 breast. The conditions noted are these: 10 µM unless noted.
The next assay relates to PC-3 prostate. The note with it: 10 µM unless noted.
In a further assay the test system is HOP-92 NSCLC. The conditions noted are these: 10 µM unless noted.
A further assay deals with EKVX NSCLC. The note with it: 10 µM unless noted.
Another assay concerns NCI-H322M lung. The note with it: 10 µM unless noted.

The panel holds about 83,000 compounds, 20% with a hit somewhere; the sample as a whole holds those more often.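 Interpretation: 100, growth as untreated; towards 0, rising growth inhibition; 0, no net growth; 0 to -100, cell death. Compounds scoring below 10 were considered active.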 Unmarked numbers belong to inactive results. The source made the active and inactive calls.

`O=CC(Br)C(Br)c1ccccc1` (stereo not given): the growth is 97.7% in the assay with NCI-H226 lung; 98% in the assay on NCI-H522 lung; 123% with COLO 205 colon; 82.6% with MALME-3M melanoma; 71.4% in the assay on HT29 colon; 92.6% with SNB-75 CNS. Further, the growth was 89.9% in the assay with SK-MEL-5 melanoma; 92.9% with CAKI-1 renal; -1.8% (active) in the assay on CCRF-CEM leukemia; 89% in the assay on RPMI-8226 leukemia; 98% with OVCAR-5 ovarian; 74.8% with IGROV1 ovarian. The growth was 33.3% in the assay with OVCAR-3 ovarian, 97.2% with HS 578T breast and 44.1% with MCF7 breast.

Take `CC(C)(C)N(Cc1ccccc1)N=O`: the growth with NCI-H226 lung is 91.7%; in the assay on NCI-H522 lung it was 90.3%; in the assay with COLO 205 colon, 108%; in the assay on MALME-3M melanoma, 107%; with HT29 colon, 104%; in the assay on SNB-75 CNS, 86.5%. In addition, the growth is 98.7% with PC-3 prostate; 99.1% in the assay on SK-MEL-5 melanoma; 92.9% in the assay on CAKI-1 renal; 98.4% in the assay on CCRF-CEM leukemia; 99.2% with RPMI-8226 leukemia; 98.4% with OVCAR-5 ovarian. The growth was 103% with IGROV1 ovarian, 118% in the assay with OVCAR-3 ovarian, 109% with HS 578T breast and 97.7% in the assay with MCF7 breast.

For the compound `O=C(O)C1(Br)CC12c1ccccc1-c1ccccc12` (stereo not given), the growth with NCI-H226 lung was 98.9%; in the assay on HOP-92 NSCLC it was 100%; in the assay with NCI-H522 lung it was 95.9%; in the assay on COLO 205 colon, 115%; with MALME-3M melanoma, 100%; with HT29 colon, 104%. The growth in the assay with PC-3 prostate was 100%; in the assay with SK-MEL-5 melanoma, 98.4%; with EKVX NSCLC, 116%; in the assay with CCRF-CEM leukemia, 97.4%; with OVCAR-5 ovarian, 104%; with IGROV1 ovarian it was 99.7%. Further, the results for the growth in the assay with OVCAR-3 ovarian, with HS 578T breast and with MCF7 breast were 103%, 110% and 93.4%, respectively.

`n1nc(-c2nonc2-c2nn[nH]n2)n[nH]1`: the growth is 104% in the assay on HOP-92 NSCLC; 101% in the assay on NCI-H522 lung; 117% in the assay on COLO 205 colon; 106% in the assay with MALME-3M melanoma; 107% with HT29 colon; 106% in the assay on SNB-75 CNS. Moreover, the growth with PC-3 prostate was 102%; in the assay on SK-MEL-5 melanoma it was 104%; with EKVX NSCLC it was 96.3%; in the assay with CAKI-1 renal, 98.8%; with RPMI-8226 leukemia it was 96.5%; in the assay with OVCAR-5 ovarian, 108%. In addition, the growth was 118% in the assay on IGROV1 ovarian, 150% in the assay with OVCAR-3 ovarian and 101% in the assay with MCF7 breast.

With `CC1([N+](=O)[O-])COP(=O)(Nc2ccc(F)cc2)OC1` (stereo not given), the growth is 101% with NCI-H226 lung; 89.4% in the assay with NCI-H522 lung; 107% with COLO 205 colon; 110% with MALME-3M melanoma; 96.5% in the assay with HT29 colon; 95.6% in the assay on SNB-75 CNS. Moreover, the growth in the assay with PC-3 prostate is 95.5%; in the assay with EKVX NSCLC, 115%; in the assay on CCRF-CEM leukemia, 96.3%; in the assay with OVCAR-5 ovarian it was 106%; in the assay on OVCAR-3 ovarian, 104%; in the assay with HS 578T breast, 103%. Further, the growth with MCF7 breast is 100%.

With `Clc1ccc(SSC(Cl)(Cl)Cl)cc1`, the growth in the assay with NCI-H226 lung is 110%; with NCI-H322M lung it was 112%; in the assay on HOP-92 NSCLC, 84.8%; with NCI-H522 lung, 107%; in the assay on COLO 205 colon, 114%; in the assay with MALME-3M melanoma it was 95.7%. In addition, the growth in the assay with HT29 colon is 101%; in the assay with SNB-75 CNS it was 106%; in the assay on PC-3 prostate, 88.9%; in the assay on SK-MEL-5 melanoma, 110%; in the assay on EKVX NSCLC, 108%; in the assay on CAKI-1 renal, 119%. Besides, the growth in the assay with CCRF-CEM leukemia was 109%; in the assay on RPMI-8226 leukemia, 119%; in the assay on OVCAR-5 ovarian it was 105%; in the assay on IGROV1 ovarian, 107%.

As for `CC[C@]12C=CCN3CC[C@@]4(c5ccc(OC)cc5N(C)[C@H]4[C@@](O)(C(=O)OC)[C@@H]1OC(=O)CCCN1CCN(CCCC(=O)O[C@@H]4[C@]5(CC)C=CCN6CC[C@@]7(c8ccc(OC)cc8N(C)[C@H]7[C@@]4(O)C(=O)OC)[C@@H]65)CC1)[C@@H]32`, the growth with NCI-H322M lung is -88.5% (active); with HOP-92 NSCLC it was -63.3% (active); in the assay with COLO 205 colon it was -79% (active); in the assay with MALME-3M melanoma, -90.7% (active); in the assay with SNB-75 CNS, -94.3% (active); in the assay with PC-3 prostate, -80.3% (active). The growth in the assay on SK-MEL-5 melanoma was -95.9% (active); in the assay on EKVX NSCLC, -88.4% (active); with CAKI-1 renal, -97% (active); in the assay with CCRF-CEM leukemia, -56.7% (active); with RPMI-8226 leukemia it was -55.2% (active); with IGROV1 ovarian, -76.6% (active). Moreover, the growth is -85.2% (active) in the assay on OVCAR-3 ovarian, -61.7% (active) with HS 578T breast and -83.8% (active) with MCF7 breast.

For the compound `O=C(N/N=C/c1ccc([N+](=O)[O-])o1)c1cc([N+](=O)[O-])cc([N+](=O)[O-])c1O`, the growth in the assay with NCI-H226 lung is 97.9%; in the assay on HOP-92 NSCLC it was 117%; in the assay with COLO 205 colon, 107%; in the assay with MALME-3M melanoma it was 122%; in the assay on HT29 colon, 97.4%; in the assay with SNB-75 CNS it was 83%. Also, the growth in the assay on SK-MEL-5 melanoma is 95%; in the assay on EKVX NSCLC, 108%; in the assay with CCRF-CEM leukemia it was 98.3%; in the assay with RPMI-8226 leukemia, 99.8%; in the assay on OVCAR-5 ovarian, 114%; in the assay with IGROV1 ovarian, 97%. The results for the growth in the assay on OVCAR-3 ovarian and in the assay with HS 578T breast were 113% and 104%, respectively.

For `CC[C@@]1(C2O[C@@H](C3O[C@@](O)(CC)[C@H](C)C[C@@H]3C)C[C@@H]2C)CC[C@H]([C@]2(C)CCC3(C[C@H](O)[C@@H](C)[C@@H]([C@H](C)[C@@H](OC)[C@H](C)C(=O)O)O3)O2)O1` (stereo not given in full), the growth is 38.8% in the assay on NCI-H322M lung; 16% with SNB-75 CNS; 26.1% with EKVX NSCLC; 24.5% in the assay with CAKI-1 renal; 36.9% with IGROV1 ovarian; 11% in the assay on OVCAR-3 ovarian.

`Oc1ccc(Br)cc1CN1CCN(Cc2ccc(Cl)cc2)CC1`: the growth in the assay on NCI-H322M lung was 103%; in the assay with HOP-92 NSCLC, 24.8%; in the assay with NCI-H522 lung, -84.4% (active); in the assay on COLO 205 colon it was 71.1%; in the assay on HT29 colon it was 70.2%; with SNB-75 CNS, 51.5%. For the same compound, the growth in the assay on PC-3 prostate was 54%; with SK-MEL-5 melanoma, -3.7% (active); with CAKI-1 renal it was 59.5%; in the assay with CCRF-CEM leukemia it was 26.7%; with RPMI-8226 leukemia it was 16.7%; with OVCAR-5 ovarian it was 97.7%. Also, the growth in the assay with OVCAR-3 ovarian is 67.8%; in the assay on HS 578T breast it was 80.9%; in the assay with MCF7 breast, 34.5%.
